Experimental data: publication PMC4336329 (PLoS ONE, 2015)
Screen size: about 310,000 compounds; about 14,000 (4.5%) showed an effect of 50% or more. Effects have a minus sign here. This is one part of a sample in which strong results are shown more often than they occur.

Molecular target: human ether-à-go-go-related gene (hERG) potassium channel (human, UniProt Q12809)
Experiment: primary screen, population patch clamp on CHO cells stably expressing hERG; higher = less effect of the substance
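Note: peak tail current of the secondary pulse compared with the same well before compound.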

human ether-à-go-go-related gene (hERG) potassium channel, sequence (Q12809 whole entry, looked up): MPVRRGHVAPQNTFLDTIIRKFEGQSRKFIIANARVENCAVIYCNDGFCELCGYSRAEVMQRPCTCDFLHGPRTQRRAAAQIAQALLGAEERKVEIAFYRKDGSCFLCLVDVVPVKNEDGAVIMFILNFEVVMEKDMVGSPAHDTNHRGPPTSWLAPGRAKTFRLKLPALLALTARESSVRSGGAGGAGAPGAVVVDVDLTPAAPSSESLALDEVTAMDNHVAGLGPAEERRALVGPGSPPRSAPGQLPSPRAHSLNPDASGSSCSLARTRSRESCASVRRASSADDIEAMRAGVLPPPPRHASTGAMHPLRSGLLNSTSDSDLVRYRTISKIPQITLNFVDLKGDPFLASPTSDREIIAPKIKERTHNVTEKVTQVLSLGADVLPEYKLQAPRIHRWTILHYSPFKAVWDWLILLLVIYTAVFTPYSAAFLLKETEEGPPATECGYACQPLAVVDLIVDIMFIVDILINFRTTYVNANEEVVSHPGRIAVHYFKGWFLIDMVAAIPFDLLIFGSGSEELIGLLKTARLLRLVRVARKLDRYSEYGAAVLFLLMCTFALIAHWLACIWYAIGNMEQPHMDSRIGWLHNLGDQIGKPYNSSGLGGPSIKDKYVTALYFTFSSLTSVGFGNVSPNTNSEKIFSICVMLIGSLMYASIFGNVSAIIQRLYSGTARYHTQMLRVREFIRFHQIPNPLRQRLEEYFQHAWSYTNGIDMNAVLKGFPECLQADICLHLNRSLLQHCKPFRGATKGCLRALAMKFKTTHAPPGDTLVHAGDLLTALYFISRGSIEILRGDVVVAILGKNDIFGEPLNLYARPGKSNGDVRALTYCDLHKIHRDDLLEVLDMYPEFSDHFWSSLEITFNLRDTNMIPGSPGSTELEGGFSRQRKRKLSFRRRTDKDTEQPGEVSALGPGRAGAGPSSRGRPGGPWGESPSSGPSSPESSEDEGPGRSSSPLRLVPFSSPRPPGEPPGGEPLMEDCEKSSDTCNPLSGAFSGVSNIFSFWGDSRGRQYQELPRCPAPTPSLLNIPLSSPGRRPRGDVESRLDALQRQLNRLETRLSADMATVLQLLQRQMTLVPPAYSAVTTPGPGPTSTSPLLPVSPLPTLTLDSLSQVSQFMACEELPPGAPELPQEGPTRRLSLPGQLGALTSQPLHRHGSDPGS

SMILES	hERG current change (%, negative = inhibition) at 10uM
COc1ccc(OCC(=O)N/N=C2\CCc3ccccc32)cc1	-23.9%
CC1(C)C2CCC1(C)C(OC(=O)CCn1ccnc1)C2 (stereo not drawn)	-25.5%
COc1ccc(CC(NC(C)=O)C(=O)NC2CCN(S(=O)(=O)c3ccccc3)CC2)c(OC)c1 (stereo not drawn)	20.5%
O=S(=O)(c1ccccc1)N1CCCCC1c1cccnc1 (stereo not drawn)	2.3%
CC(=O)NCCC(=O)Nc1cc(S(=O)(=O)N2CCCCC2)ccc1Oc1cccc(C)c1	-68%
Cc1noc2ncnc(N3CCN(c4cccc(Cl)c4)CC3)c12	-52%
COc1ccc(N2CCN(C(=O)c3ccc(CS(=O)(=O)c4ccccc4C)o3)CC2)cc1	-21.5%
N#CCc1ccc(NC(=O)c2ccc(S(=O)(=O)N3CCCC3)cc2)cc1	16.9%
COc1ccc(N2CCN(C(=O)CSc3nc4c(c(=O)n(C)c(=O)n4C)n3C(C)C)CC2)cc1	-50.2%
O=C(O)CCS(=O)(=O)c1cc(Br)cc2c1N(C(=O)C1CC1)CC2	9.39%
Cn1c(CN2CCCCC2)nc2cc(NC(=O)c3cccs3)ccc21	-31.2%
C/C(=N\Nc1ccccc1C(=O)O)c1ccncc1	0.449%
O=C(COC(=O)c1cc(S(=O)(=O)N2CCOCC2)ccc1F)NC1CCCCC1	-2.25%
CC(C)[C@@H](COc1ccccc1)N1CCN(Cc2ccccc2)CCC1=O	-29.6%
Cl.OC(CNC1CCCC1)COc1ccc(Cl)cc1 (stereo not drawn)	-9.8%
CCOC(=O)c1cnc2ccc(OC)cc2c1NCc1ccccc1	-65.8%
Cc1sc2ncnc(NCCCN3CCCC3=O)c2c1C	3.27%
CCC(Oc1ccccc1)C(=O)Nc1ccccc1C(=O)N1CCN(C)CC1 (stereo not drawn)	0.0528%
CCc1ccc(OCC(=O)NC(=S)Nc2ccc(S(=O)(=O)NC3CCCCC3)cc2)cc1	19.9%
C/C(CC(=O)Nc1ccccc1)=N\NC(=O)COc1ccc(C)cc1Br	2.14%
Cc1ccc(CN2CCSc3ccc(C(=O)NCc4cccnc4)cc32)cc1	-2.7%
Cc1ccccc1NCCC(=O)Nc1ccc(F)cc1	-21.4%
CC1CCCN(C(=O)COC(=O)CNC(=O)c2ccc(Br)cc2)C1 (stereo not drawn)	-8.3%
O=S(=O)(Nc1ccc(N2CCOCC2)cc1)c1ccc(F)cc1	4.3%
COc1ccc(CNC(=O)CN(Cc2ccccc2)C(=O)CCC(=O)Nc2ccccn2)cc1	-55.9%
Nc1nnc(SCC(=O)NNC(=O)c2ccc(Cl)cc2)s1	-0.0303%

SMILES	hERG current change (%, negative = inhibition) at 10uM
NC(=O)CSc1nnc(-c2ccc(S(=O)(=O)N3CCCCC3)cc2)n1-c1ccccc1	-14.2%
O=C(CSc1ccccn1)N1CCN(c2ccccc2)CC1	7.55%
Cc1ccc2nc(C)cc(N/N=C/c3ccccc3O)c2c1	2.38%
COc1ccc(CCN(C(=O)c2ccco2)C(C(=O)NC2CCCC2)c2ccncc2)cc1OC (stereo not drawn)	-55%
Cc1ccsc1C(=O)C1CCCN(Cc2cccn2-c2ccc(Cl)cn2)C1 (stereo not drawn)	-77.6%
CC1(c2ccc(OC(F)F)cc2)NC(=O)N(CC(=O)Nc2ccc3c(c2)OCO3)C1=O (stereo not drawn)	-36.5%
CC(C)CN(C(=O)C1CC1)c1c(N)n(Cc2ccccc2)c(=O)[nH]c1=O	21.2%
CCOC(=O)c1cccc(NC(=O)c2ccc(F)cc2F)c1	-16.1%
CCCCn1c(SCC(=O)Nc2cc(C)on2)nnc1-c1cccs1	-48.3%
CCNC(=O)N1CCCC(C(=O)c2ccc3cc(OC)ccc3c2)C1 (stereo not drawn)	-22.5%
CCN(CC)S(=O)(=O)c1cccc(-c2nnc(SCC(=O)NC)n2N)c1	8.5%
O=C(CSc1nc2ccccc2c(=O)n1-c1ccccc1)NCc1ccco1	-15.1%
O=C(Cc1ccccc1)N/N=C/c1cccnc1	20.3%
CC1CN(S(=O)(=O)c2cccs2)CC(C)O1 (stereo not drawn)	-3.7%
CSc1nc2ccccc2c(=O)n1Cc1ccc(F)cc1	15.4%
O=C(NC(=S)NCCN1CCOCC1)c1ccc(Cl)cc1	-13.2%
Cc1nc(CN2CCN(Cc3nc(C(c4ccccc4)c4ccccc4)no3)CC2)cs1	-45.5%
O=C(Cn1ncc2c(=O)oc3ccccc3c21)NCCN1CCN(c2ccccc2F)CC1	-28.4%
O=S(=O)(c1ccc(N2CCN(Cc3ccc4c(c3)OCO4)CC2)nc1)N1CCOCC1	-32.1%
Cc1ccc(/C=C/C(=O)N2CCN(c3ccc(F)cc3)CC2)o1	-15.8%
O=C(CN1CCN(S(=O)(=O)c2ccc(Br)cc2)CC1)N/N=C/c1ccco1	-56.9%
COc1ccc(NC(=O)CCN2CCN(c3ccc(F)cc3)CC2)cc1	-33%
Cc1ccc(NC(=O)CCN2CCC(C(N)=O)CC2)cc1	17.3%
CCOC(=O)C(Cc1ccccc1)C(=O)Nc1cccc2ccccc12 (stereo not drawn)	-11.8%
Cc1ccc2cc(CN(CCN3CCCC3)C(=O)Nc3ccc(F)cc3)c(=O)[nH]c2c1C	-70.7%
Cl.O=C(CCCN1CCC(c2ccccc2)C1)c1ccc2c(c1)OCCO2 (stereo not drawn)	-70.3%

SMILES	hERG current change (%, negative = inhibition) at 10uM
N#CCSc1ccccc1NC(=O)COc1ccc(-c2nnco2)cc1	-66.3%
CCOc1ccccc1N1CCN(CC(O)COCc2cccs2)CC1 (stereo not drawn)	-32.1%
O=C(OCC(=O)c1c[nH]c2ccccc12)c1cc2ccccc2cc1O	1.38%
CCC1=NN2C(=N)/C(=C/c3cc(C)n(-c4ccccc4)c3C)C(=O)N=C2S1	16.2%
CCCc1[nH]n(-c2ccc(F)cc2)c(=O)c1C=Nc1ccc(C)cc1	4.95%
O=c1[nH]ccc2c(O)cccc12	20.1%
COc1ccc(C(=O)/C=C/Nc2c(C)n(C)n(-c3ccccc3)c2=O)c(OC)c1	0.857%
Cc1ccc(Nc2cc(C)c3ccc(O)cc3n2)cc1C.Cl	-58.5%
C#CCN(Cc1ccco1)C(=O)c1ccc(OC2CCN(Cc3ccccn3)CC2)cc1	-66.9%
C=CCOc1cccc(C2C(C(=O)c3cccs3)=C(O)C(=O)N2Cc2cccnc2)c1 (stereo not drawn)	-1.2%
CCn1ccnc1CN1CCCC(C(=O)c2cc(C)c(OC)c(C)c2)C1 (stereo not drawn)	-23.2%
Cc1cccn2c(=O)c3cc(C(=O)NCCc4ccccc4)c(=N)n(Cc4ccco4)c3nc12	-74%
CCN1CCCC1CNC(=O)C(=O)NC(C)c1ccccc1 (stereo not drawn)	13%
Cc1cc(N2CCN(Cc3nc(-c4ccc(F)cc4)oc3C)CC2)cc(C)n1	-53.8%
CCOC(=O)c1c(NC(=O)c2ccco2)sc2c1CCCCC2	9.58%
CCn1nc(C)c(CN2CCC(n3nccc3NC(=O)CCCc3ccccc3)CC2)c1C	-60.1%
CC1CCCC(C)N1c1ccc(S(=O)(=O)N2CCOCC2)cc1Cl (stereo not drawn)	11.5%
CCC(=O)c1ccccc1OCCCCn1cncn1.O=C(O)C(=O)O	4.82%
Cc1onc(-c2ccccc2)c1C(=O)c1ccccc1	3.87%
COc1cccc(N2CCN(C(=O)NC3CCCCC3)CC2)c1	2.57%
O=C(N/N=C\c1ccc(COc2ccc([N+](=O)[O-])cc2)o1)c1cccc(Cl)c1	4.17%
Cc1cc2ccccc2c(=O)n1CC(=O)NCCC1=CCCCC1	8.01%
N#Cc1c(N)c(C(=O)c2ccc(Cl)cc2)n2c1CCC2	5.5%
CCOc1ccccc1NC(=O)NC1(C(=O)N2CCOCC2)CCCCC1	15.6%
Cc1c(C(=O)N(C)CCCCN2CCOCC2)oc2c(F)cccc12	4.14%
Cc1nc2c(ccc3nc(NC(=O)c4ccc5c(c4)OCCO5)sc32)s1	-74.3%

SMILES	hERG current change (%, negative = inhibition) at 10uM
O=C(NCSc1ccnc(SCNC(=O)c2ccccc2)n1)c1ccccc1	-28%
COc1cc(OC)c(OC)cc1CN(C)CCc1ccccn1.O=C(O)C(=O)O	-11.2%
Nc1nccnc1C(=O)OCC(=O)N1CCN(S(=O)(=O)c2ccc(Cl)cc2)CC1	-15.4%
COCCn1c(SCC(=O)N(C(C)C)C(C)C)nnc1-c1cc2ccccc2cc1O	-15.8%
O=C(CCn1nnc2ccccc21)Nc1nnc(-c2ccccc2F)s1	3.13%
N#Cc1cccc(C(c2nnnn2CCc2ccccc2)N2CCN(C3CCCCC3)CC2)c1 (stereo not drawn)	-61%
CCCCN(CCCC)c1cc(C)nc(-c2ccccc2O)n1	16.8%
CCOC(=O)C(C)Sc1nnc(Cc2cc(=O)[nH]c(=O)[nH]2)n1-c1cccc(OC)c1 (stereo not drawn)	0.328%
COc1ccc(C(O)P(=O)(OCC(C)C)c2ccc(N(C)C)cc2)c(OC)c1 (stereo not drawn)	-3.56%
O[C@@H]1CN(Cc2ccc(-n3cccn3)cc2)CC[C@H]1N1CCN(c2ccccc2F)CC1	-67.5%
CCOC(=O)c1c(NC(=O)C2CCCCC2)sc2c1CCN(C(C)C)C2.Cl	-81.6%
CCc1sc(-c2c(C#N)c(N)nc3c2CCCCCC3)cc1[N+](=O)[O-]	14%
COc1ccc(CC(=O)Nc2cc(C)ccc2O)cc1OC	4.22%
NNC(=O)c1cccc(S(=O)(=O)Nc2cccc(C(F)(F)F)c2)c1	1.4%
CN1CCN(CCCC(=O)c2ccc(F)cc2)CC1.Cl	-14.5%
CCN(CC(=O)NCc1ccc(Cl)cc1)C(=O)c1ccc(S(=O)(=O)N(C)C)cc1	-33.2%
CCCN1CCN(C(=O)CCS(=O)(=O)c2cc3c(cc2Cl)NC(=O)CO3)CC1	-48%
COc1ccc(C(=O)Nn2c(SCC(=O)NCC3CCCO3)nc3ccccc3c2=O)cc1 (stereo not drawn)	2.75%
Nc1ncc([N+](=O)[O-])c(Oc2ccccc2F)n1	24.7%
CN(CCCC(=O)Nc1ccncc1)S(=O)(=O)c1ccc(Cl)cc1	-53.8%
O=C(C1=C[C@@H](c2ccc(C(F)(F)F)cc2)C[C@@H](OCCCCO)O1)N1CCOCC1	-3.65%
CCC(=O)c1cc(F)c(N2CCN(C(=O)Cc3ccccc3)CC2)cc1C	-58.9%
COc1ccc(NP(=O)(Nc2ccc(OC)cc2)Oc2ccccc2)cc1	-13.9%
O=S(=O)(c1cccc(F)c1)N1CCN(C(=S)NCc2ccccc2)CC1	-0.89%
